Values joined by “and” are separate entries in the source; they are usually repeats but may differ in a detail not shown here. Equal entries are not always repeated. Records with an inconclusive call do not appear. Active and inactive are the calls of the source. Unless noted, no rule for the calls is given here.
Key:
[1] = qHTS Assay for Identifying Gametocytocidal Compounds (AID 743244; active = well fitted curve in the direction sought with a large enough effect; an effect the other way counts as inactive or inconclusive;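 also: % is scaled to controls: 0 for no effect and ±100 for the full control effect; actives lower the fluorescent signal which means gametocytes are killed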); conditions: P. falciparum 3D7 stage III-V gametocytes, alamarBlue, 72 h; max response: stronger effect = lower value
Method in brief: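 P. falciparum 3D7 stage III–V gametocytes (20,000 cells/well) were exposed to compounds for 72 h at 37 °C, 5% CO2. AlamarBlue was then added for 24 h; decreased resorufin fluorescence (Ex 525/Em 598 nm) indicated loss of viability.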

[2] = Ebola virus entry assay, blue channel fluorescence
[3] = Ebola virus entry assay, ratio channel
[4] = qHTS assay for small molecule agonists of the antioxidant response element (ARE) signaling pathway measured by Nrf2-dependant transcriptional activity (AID 720636; active = well fitted curve in the direction sought with a large enough effect in the repeat runs; an effect the other way counts as inactive or inconclusive; also: % of control where 0% means no effect)
Method in brief: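 Nrf2-dependent transcription read as ONE-Glo luciferase signal from ARE-luc HepG2 reporter cells after 16 hr compound treatment at 37 C, 5% CO2, in assay medium with 1% dialyzed FBS.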

[5] = qHTS assay for small molecule antagonists of the retinoid-related orphan receptor gamma (ROR-gamma) signaling pathway - cell viability counter screen (AID 720652; active = well fitted curve in the direction sought with a large enough effect in the repeat runs; an effect the other way counts as inactive or inconclusive;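 also: CHO reporter cells with doxycycline-induced ROR-gamma expression; compound exposure lasted 16 hr before ATP read; % is scaled to controls: 0 for no effect and ±100 for the full control effect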)
Method in brief: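 Cytotoxicity is quantified via intracellular ATP (CellTiter-Glo luminescence) in doxycycline-induced CHO ROR response element-luciferase reporter cells treated with compound for 16 hr at 37 C, 5% CO2.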

[6] = qHTS assay for small molecule agonists of the antioxidant response element (ARE) signaling pathway measured by Nrf2-dependant transcriptional activity - cell viability counter screen (AID 720653; active = well fitted curve in the direction sought with a large enough effect in the repeat runs; an effect the other way counts as inactive or inconclusive; also: % is scaled to controls: 0 for no effect and ±100 for the full control effect); conditions: ARE-bla HepG2 viability, CellTiter-Glo ATP luminescence, 16 h; stronger effect = lower value
Method in brief: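 Cytotoxicity counter screen: intracellular ATP quantified by CellTiter-Glo luminescence in the same ARE-bla HepG2 plates, after 16 h compound exposure and a 2 h beta-lactamase substrate step.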

[7] = qHTS assay for cell viability of HEK293 cells (AID 743288; active = well fitted curve in the direction sought with a large enough effect; an effect the other way counts as inactive or inconclusive; also: % is scaled to controls: 0 for no effect and ±100 for the full control effect; nearly all actives have a fitted effect of over 50% in size); conditions: ATP luminescence (CellTiter-Glo), 18 h, stronger effect = lower value
Method in brief: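 Parental HEK293 cells, 2,000 per well, preincubated at least 5 h at 37 C, then exposed to compounds in DMSO for 18 h at 37 C. Viability by CellTiter-Glo ATP luminescence after 30 min at room temperature.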

[8] = qHTS for Activators of Parkin Expression: LOPAC Validation Assay (FLuc Reporter) (AID 720573; active = well fitted curve in the direction sought with a large enough effect; an effect the other way counts as inactive or inconclusive;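 also: 0% = DMSO and 100% = positive control compounds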)
Method in brief: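 Neuronal cell line stably expressing FLuc/NLuc coincidence reporter under the Parkin promoter, 1,500 cells/well, dosed 24 h after seeding in 7-point series for 24 h at 37 C. FLuc luminescence read; normalized to DMSO and positive control (100%).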

[9] = biological target: T1, Hexokinase-4 (Homo sapiens) + Glucokinase regulatory protein (Homo sapiens) (UniProt P35557+Q14397); assay: qHTS assay for inhibitors of recombinant human GCK-GKRP interaction: Diaphorase-coupled assay (AID 743205; active = well fitted curve in the direction sought with a large enough effect; an effect the other way counts as inactive or inconclusive)
T1 sequence (P35557 whole entry, looked up): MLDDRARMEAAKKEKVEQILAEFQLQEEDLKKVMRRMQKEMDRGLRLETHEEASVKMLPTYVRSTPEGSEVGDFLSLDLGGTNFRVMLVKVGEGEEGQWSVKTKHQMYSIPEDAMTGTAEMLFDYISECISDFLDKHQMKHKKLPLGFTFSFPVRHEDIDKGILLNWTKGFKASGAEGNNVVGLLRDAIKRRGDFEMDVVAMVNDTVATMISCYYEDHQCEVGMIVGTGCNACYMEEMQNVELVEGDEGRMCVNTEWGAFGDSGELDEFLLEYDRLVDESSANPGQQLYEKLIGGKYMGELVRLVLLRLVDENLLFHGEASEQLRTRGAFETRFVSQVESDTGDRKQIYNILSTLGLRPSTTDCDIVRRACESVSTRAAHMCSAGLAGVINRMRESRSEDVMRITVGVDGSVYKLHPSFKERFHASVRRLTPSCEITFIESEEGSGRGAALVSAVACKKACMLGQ
T1 sequence (Q14397 whole entry, looked up): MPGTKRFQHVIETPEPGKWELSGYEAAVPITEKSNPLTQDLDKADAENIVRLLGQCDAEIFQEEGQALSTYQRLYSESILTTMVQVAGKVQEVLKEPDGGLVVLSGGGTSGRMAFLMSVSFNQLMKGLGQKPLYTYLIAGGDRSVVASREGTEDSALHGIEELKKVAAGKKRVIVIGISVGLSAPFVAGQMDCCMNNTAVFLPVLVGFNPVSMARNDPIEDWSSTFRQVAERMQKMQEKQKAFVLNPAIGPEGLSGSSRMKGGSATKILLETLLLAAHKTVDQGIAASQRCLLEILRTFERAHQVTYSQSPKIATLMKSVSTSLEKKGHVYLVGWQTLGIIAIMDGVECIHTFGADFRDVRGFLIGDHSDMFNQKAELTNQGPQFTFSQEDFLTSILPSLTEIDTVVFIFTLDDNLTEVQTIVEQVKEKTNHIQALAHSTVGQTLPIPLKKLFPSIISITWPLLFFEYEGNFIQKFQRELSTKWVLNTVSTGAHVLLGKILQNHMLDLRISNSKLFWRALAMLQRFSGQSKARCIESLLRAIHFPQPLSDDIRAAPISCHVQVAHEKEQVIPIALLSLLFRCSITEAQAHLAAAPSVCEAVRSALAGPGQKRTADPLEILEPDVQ
Method in brief: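 Compounds pre-incubated 20 min with substrate, then 10 nM GST-GCK with 10 nM FLAG-GKRP added. GCK activity coupled via G6PDH and diaphorase to resorufin (5 mM glucose, 0.4 mM ATP, 0.15 mM NADP+, pH 7.6), read kinetically over 30 minutes at Ex 525/Em 590 nm.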

[10] = biological target: T1, Hexokinase-4 (Homo sapiens) + Glucokinase regulatory protein (Homo sapiens); assay: qHTS assay for inhibitors of recombinant human GCK-GKRP interaction: ADP-Glo assay (AID 743206; active = well fitted curve in the direction sought with a large enough effect; an effect the other way counts as inactive or inconclusive;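 also: plate controls were DMSO plus enzyme for no effect and no enzyme for full effect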)
Method in brief: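 GST-GCK and FLAG-GKRP (15 nM each in the dispensed mix, with 2 uM S6P) react with 0.4 mM ATP and 5 mM glucose (final) in Hepes pH 7.6 for 60 min at room temperature. ADP is measured by ADP-Glo luminescence.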

[11] = qHTS profiling of the MIPE4 collection as inhibitors of Plasmodium falciparum (3D7) proliferation (AID 743344);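 also: scaled between DMSO vehicle wells and 0.29 µM artemisinin as full inhibition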; conditions: P. falciparum 3D7 in erythrocytes, SYBR Green DNA fluorescence, 72 h; at 28.5 µM (top of the series) unless noted
Method in brief: (§1)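 Erythrocytes infected with P. falciparum (0.3% parasitemia, 2.5% hematocrit) incubated with compounds 72 h at 37 C, 5% CO2. Lysis with saponin/Triton buffer containing SYBR Green I, overnight at room temperature in the dark; DNA fluorescence (485/535 nm) normalised to 0.29 uM artemisinin and DMSO.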

[12] = qHTS profiling of the MIPE4 collection as inhibitors of Plasmodium falciparum (DD2) proliferation (AID 743345); conditions: P. falciparum Dd2 in erythrocytes, SYBR Green DNA, 72 h; at 28.5 µM (top of the series) unless noted
Method in brief: as §1

[13] = qHTS profiling of the MIPE4 collection as inhibitors of Plasmodium falciparum (DD2) proliferation (Rep 2) (AID 743346); conditions: P. falciparum Dd2 in erythrocytes, SYBR Green DNA, 72 h; at 28.5 µM (top of the series) unless noted
Method in brief: as §1

[14] = qHTS profiling of the MIPE4 collection as inhibitors of Plasmodium falciparum (HB3) proliferation (AID 743347);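 also: plate controls were DMSO vehicle wells for no effect and artemisinin wells for full effect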; conditions: P. falciparum HB3 in erythrocytes, SYBR Green DNA, 72 h; at 28.5 µM (top of the series) unless noted
Method in brief: as §1

**Q.** For `CNCC(=O)c1ccc(O)c(O)c1`, which max response [1] is on record?
**A.** The max response was 39.9% (inactive).

**Q.** What about the outcome [2] of the same compound?
**A.** The outcome was “inactive”.

**Q.** And the outcome [3]?
**A.** The outcome was “inactive”.

**Q.** Which results are given for `O=c1oc2ccccc2c(O)c1Cc1c(O)c2ccccc2oc1=O`?
**A.** max response [1]: 2.96% (inactive); outcome [2]: inactive

**Q.** For `C/C(=N\O)c1ccc(OCC(=O)N2CCCCC2)cc1`, which outcome [2] is on record?
**A.** The outcome was “inactive”.

**Q.** What about the outcome [3] of the same compound?
**A.** The outcome was “inactive”.

**Q.** With `Nc1ccc(O)cc1` as the compound, how does the outcome [2] read?
**A.** Its outcome is “inactive”.

**Q.** And the outcome [3]?
**A.** Its outcome is “inactive”.

**Q.** Which results are given for `CCOc1cc(OCC)c(C(=O)CCC(=O)O)cc1OCC`?
**A.** outcome [2]: inactive; outcome [3]: inactive

**Q.** With `Nc1ccccc1` as the compound, how does the outcome [4] read?
**A.** The outcome was “inactive”.

**Q.** What about the outcome [5] of the same compound?
**A.** Its outcome is “inactive”.

**Q.** And the max response [6]?
**A.** The max response was -9.58% (inactive).

**Q.** And the max response [1]?
**A.** Its max response is -6% (inactive).

**Q.** And the max response [7]?
**A.** The max response was -4.37% (inactive).

**Q.** What about the outcome [2] of the same compound?
**A.** Its outcome is “inactive”.

**Q.** Which results are given for `C[C@@H](N)[C@@H](O)c1ccccc1`?
**A.** max response [1]: 12.7% (inactive); outcome [2]: inactive; outcome [3]: inactive

**Q.** For `CN1CCC[C@@H]1c1cccnc1`, which max response [1] is on record?
**A.** Its max response is 35% (inactive).

**Q.** What about the outcome [2] of the same compound?
**A.** Its outcome is “inactive”.

**Q.** And the outcome [3]?
**A.** The outcome was “inactive”.

**Q.** Which outcome [8] does the source give for `CC(C)(C)NCC(O)c1ccccc1Cl` (configuration not stated) here?
**A.** The outcome was “inactive”.

**Q.** And the outcome [9]?
**A.** The outcome was “inactive”.

**Q.** What about the outcome [10] of the same compound?
**A.** Its outcome is “inactive”.

**Q.** What about the max response [1] of the same compound?
**A.** Its max response is -5.65% (inactive) and 5.12% (inactive).

**Q.** What about the outcome [2] of the same compound?
**A.** The outcome was “inactive”.

**Q.** With `NC1=NC(=O)C(c2ccccc2)O1` (configuration not stated) as the compound, how does the max response [1] read?
**A.** The max response was -7.8% (inactive).

**Q.** What about the outcome [2] of the same compound?
**A.** The outcome was “inactive”.

**Q.** For `O=C1CC[C@@H](C(=O)O)N1`, which outcome [2] is on record?
**A.** Its outcome is “inactive”.

**Q.** What about the outcome [3] of the same compound?
**A.** The outcome was “inactive”.

**Q.** Which parasite growth, % of DMSO control [11] does the source give for `C[C@]12CCC(=O)C=C1CC[C@@H]1[C@H]3CC[C@](C)(O)[C@@]3(C)CC[C@@H]12` here?
**A.** The parasite growth, % of DMSO control was 70.7% [at 57.5 µM].

**Q.** What about the parasite growth remaining, % of DMSO control (lower = more inhibition) [12] of the same compound?
**A.** Its parasite growth remaining, % of DMSO control (lower = more inhibition) is 94.5% [at 57.5 µM].

**Q.** What about the parasite growth, % of control (lower = inhibition) [13] of the same compound?
**A.** Its parasite growth, % of control (lower = inhibition) is 65.8% [at 57.5 µM].

**Q.** And the growth, % of control [14]?
**A.** The growth, % of control was 84.5% [at 57.5 µM].

**Q.** And the outcome [3]?
**A.** Its outcome is “inactive”.

**Q.** What does the source list for `COc1cc(OC)c(OC)cc1C=O`?
**A.** outcome [4]: inactive; outcome [5]: inactive; max response [6]: 3.08% (inactive); max response [1]: 4.65% (inactive); max response [7]: -1.47% (inactive); parasite growth, % of DMSO control [11]: 98%; parasite growth remaining, % of DMSO control (lower = more inhibition) [12]: 89%; parasite growth, % of control (lower = inhibition) [13]: 110%; growth, % of control [14]: 102%; outcome [3]: inactive
